Measured values reported in PubChem BioAssay (NCI).
This is part of a sample that, as a whole, favours compounds with a hit. Of some 83,000 tested, about 20% had one in any assay.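 Cell lines were cultured in 96-well plates, exposed to a single compound concentration, and assessed for percent growth 48 hours later.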 A number with no mark means an inactive call. The source made the active and inactive calls. How the source made its calls: active means growth percent below 10; inactive means the rest.

Columns and labels:
Assay in all cases: NCI-60 one-dose screen, 48 h (100 = growth as untreated, 0 = no growth, -100 = all killed)
Settings in all cases: 10 µM unless noted
[1] = test system: NCI-H23 lung
[2] = test system: NCI-H226 lung
[3] = test system: NCI-H322M lung
[4] = test system: HOP-62 NSCLC
[5] = test system: NCI-H460 lung
[6] = test system: HOP-92 NSCLC
[7] = test system: NCI-H522 lung
[8] = test system: A549/ATCC NSCLC
[9] = test system: 786-0 renal
[10] = test system: COLO 205 colon

Row | Structure (SMILES) | growth [1] | growth [2] | growth [3] | growth [4] | growth [5] | growth [6] | growth [7] | growth [8] | growth [9] | growth [10]
1 | Cc1nc2sc(C(=O)Nc3cccc(Cl)c3C)c(N)c2cc1C(=O)/C=C/c1ccccc1 | 28.6% | -52.2% (active) | 19.1% | -11.2% (active) | -25.3% (active) | 1.05% (active) | -49.8% (active) | 10.1% | -51.1% (active) | -5.18% (active)
2 | Fc1cc2[nH]ncc2c2c3c(c(-c4cn[nH]c4C(F)(F)F)nc12)CCCC3 | -12.2% (active) | 6.19% (active) | -0.0231% (active) | -1.79% (active) | 2.41% (active) | -71% (active) | -24.2% (active) | 2.17% (active) | 1.39% (active) | -45.6% (active)
3 | COc1cccc(CNc2c3ccccc3nc3ccccc23)c1OC | 32.4% | 51.6% | 41.6% | 51.2% | 11.6% | -2.4% (active) | 40.1% | 30.3% | 38.8% | 21.5%
4 | C=C1CC[C@@H]2C(C)(C)[C@H](O)CC[C@@]2(C)[C@@H]1COc1ccc2ccc(=O)oc2c1 | 40.7% | 28.5% | 92.4% | 45.9% | 90.5% | 72.4% | 32.8% | 51.5% | 93% | 68.7%
5 | N#CSc1c[nH]c2ccc(/C=C/C(=O)/C=C(O)/C=C/c3ccc4[nH]cc(SC#N)c4c3)cc12 | 25.3% | 31.6% | 96.9% | 28.1% | 12.5% | -21.3% (active) | -63.9% (active) | 12.4% | 13.9% | -39.7% (active)
6 | O=C(O)CCCCCCCCCCN1C(=O)/C(=C2/C(=O)N(CC(=O)O)c3ccc(Br)cc32)SC1=S | 92.8% | 98.1% | 97% | 102% | 105% | 80.7% | 90.1% | 92% | 54.7% | 110%
7 | Cn1c(=O)c2[nH]c(SC/C(=N/O)c3ccc(Br)cc3)nc2n(C)c1=O | 35.7% | -7.02% (active) | 34.8% | 8.56% (active) | 20.9% | -72.9% (active) | -14.5% (active) | 60.4% | -68.6% (active) | 110%
8 | CS(=O)(=O)Nc1cc(-c2ccc3ncnc(Nc4ccc5c(cnn5Cc5ccncc5)c4)c3c2)cnc1Cl | 62.2% | 92% | 76% | 43.9% | 97.2% | -7.79% (active) | 46.4% | 86% | 66.3% | 89.2%
9 | CCC(C)(C)c1ccc(Nc2ccc(Nc3ccc(C(C)(C)CC)cc3)cc2)cc1 | 83.1% | 93% | 105% | 89.3% | 99.1% | 51.1% | 79.9% | 90.4% | 84.4% | 84.7%
10 | CNC(=O)c1cc(Oc2ccc3c(c2)sc2nc(-c4ccc(NC(=O)[C@@H](NC(=O)OC)C(C)C)cc4)cn23)ccn1 | 77.6% | 56.9% | 107% | 82.5% | 87.6% | 61.7% | 43.6% | 80.8% | 87.4% | 63.9%
11 | O=C1C=CC2(O)OC/C(=C\c3ccccc3)C(O)=C2C1=O (stereo not given) | 36.1% | 81% | 72.2% | 5.5% (active) | 29.1% | -3.3% (active) | -73.1% (active) | 42.2% | -41.3% (active) | 36.2%
12 | Cc1ccc(-c2nc(SCC(=O)N3CCN(c4cc5c(cc4F)c(=O)c(C(=O)O)cn5C4CC4)CC3)nc(Cl)c2C#N)cc1 | 100% | 104% | 101% | 90.4% | 103% | 112% | 93.8% | 107% | 97.8% | 108%
13 | COC(=O)c1c(C)nc(C)c2c1C(=O)C=C(NCc1ccccc1)C2=O | 72% | 93.9% | 92.5% | 91.2% | 67.1% | 117% | 78.8% | 103% | 84.7% | 78.5%
14 | CN(C)C1CN(C(=O)c2cc(-c3ccc4ncnc(N5CCc6cc(F)c(Cl)cc65)c4c3)cnc2N)C1 | 23.9% | 30.7% | 5.68% (active) | 16.5% | 12.7% | -15% (active) | 16.3% | 6.53% (active) | 7.47% (active) | 20.4%
15 | Clc1ccc(Nc2nnc(CNc3ccccc3)c3ccccc23)cc1 | 9.95% (active) | 25% | 30.4% | 27.4% | 17.7% | -19.3% (active) | -5.92% (active) | 20.3% | 21.4% | 11.9%
16 | O=C1/C(=C/c2ccc(Cl)cc2)CN(C(=O)C(Cl)Cl)C/C1=C\c1ccc(Cl)cc1 | -69.2% (active) | -24.4% (active) | -70.9% (active) | -61.5% (active) | -64.9% (active) | -59.9% (active) | -60.3% (active) | -21.2% (active) | -80.2% (active) | -68.5% (active)
17 | Cc1cccc(NC(=O)N/C(N)=N/c2nc3ccccc3s2)c1 | 40.9% | 53.7% | 47.7% | 30.3% | 17.6% | 62.7% | 16% | 45.9% | 38.6% | 16.9%
18 | O=C(CN1C(=O)S/C(=C\C(Cl)=C\c2ccccc2)C1=O)NC1CCS(=O)(=O)C1 (stereo not given) | 74.3% | 77.3% | 95.7% | 99.7% | 94.2% | 80.4% | 34.2% | 94.3% | 78.7% | 59%
19 | CC[C@H](Nc1nc(N)nc(C)c1C#N)c1nc2cccc(CN(C)c3ncc(C(=O)NO)cn3)c2c(=O)n1-c1ccccc1 | 11.6% | 24.3% | 5.95% (active) | 11.4% | 10.8% | -28.3% (active) | -45.2% (active) | 27.4% | 11.9% | -55.8% (active)
20 | COC12C=C/C(=C(/C(=O)OCc3cncnc3)C(=O)CCCCCCCCC3(OC)C=C/C(=C(/C(=O)OCc4cncnc4)C(=O)CCCCCCCC1)O3)O2 | -49.9% (active) | -78% (active) | -66% (active) | 9.7% (active) | -20.5% (active) | -59.7% (active) | -33.8% (active) | -7.89% (active) | -70.7% (active) | -30.5% (active)
21 | COc1cc(C=Nc2oc(-c3ccccc3)c(-c3ccccc3)c2C#N)cc(CN2CCCC2)c1O | 94.8% | 93.7% | 103% | 94% | 102% | 85.6% | 85.8% | 94.4% | 99.3% | 114%
22 | COC1C(O)CC(OC2CC(OC3CC(O[C@@H]4C(=O)c5c(cc6cc(OC7CC(OC8CC(O)C(O)C(C)O8)C(O)C(C)O7)c(C)c(O)c6c5O)CC4[C@H](OC)C(=O)O)OC(C)C3O)OC(C)C2O)OC1C (stereo not given in full) | 6.6% (active) | -36.1% (active) | 14.5% | 1.26% (active) | 13.5% | 20.4% | -13.7% (active) | 8.44% (active) | 34.7% | 14.7%
23 | C=C1C(=O)O[C@H]2[C@H]1CC/C(COC(=O)C(=O)c1c[nH]c3ccc(Cl)cc13)=C\CC[C@@]1(C)O[C@@H]21 | -55.7% (active) | -73% (active) | -76.2% (active) | -53.1% (active) | -72.9% (active) | -92.8% (active) | -48.4% (active) | -82.2% (active) | -99.1% (active) | -51.9% (active)
24 | CCOC(=O)c1cnn(CC(C)O)c1NC(=O)NCc1cccc(F)c1 (stereo not given) | 97.5% | 103% | 97.7% | 100% | 105% | 68% | 66% | 100% | 95.1% | 118%
